Results: PubChem BioAssay (NCATS)
Inconclusive results are not listed. Where a call stands in place of a potency, no number is given. Activity calls are given as the source filed them. Calls come from the whole dose curve; as a rule, active = well fitted curve in the direction sought with a large enough effect; inconclusive = small, poorly fitted or top-dose-only effect, or another doubt; inactive = no such curve, though single readings can be large; an effect the other way counts as inactive or inconclusive.

Legend:
[1] = UWB1.289 Cancer Cell Toxicity qHTS against the NCATS CANVASS Library (AID 1347347); note: nearly all actives have a fitted effect of over 60% in size; note: potency is the fitted concentration of half-maximal effect
In short: (§1)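 Viability read-out: CellTiter-Glo luminescence after 72 h compound exposure at 37 °C/5% CO2. Cells plated at 1000/well, 4 h pre-incubation; 11-point titration. Bortezomib served as control.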

[2] = KB-3-1 Cancer Cell Toxicity qHTS against the NCATS CANVASS Library (AID 1347366); note: nearly all actives have a fitted effect of over 75% in size; note: potency is the fitted concentration of half-maximal effect
In short: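 KB-3-1 cells (500 cells/well) in DMEM + 10% FBS were treated with compounds for 72 hr at 37C, 5% CO2. Viability was read as CellTiter-Glo luminescence after 10 minutes at room temperature.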

[3] = DH5-alpha competent E. coli microbial cell viability qHTS against the NCATS CANVASS Library (AID 1347377); settings: outcome: dose series up to 46.1 µM unless noted
In short: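 Bacteria were dispensed at 0.2 OD, then compounds were pin-transferred. Plates were incubated overnight at 37C, after which BacTiter-Glo was added and luminescence measured 20 min later.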

[4] = qHTS for Inflammasome Signaling Inhibitors: IL-1-beta AlphaLISA screen against the NCATS CANVASS Library (AID 1347379);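 note: human THP-1 cells primed with LPS then triggered with ATP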;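 for potency: secreted IL-1B measured as AlphaLISA emission at 615 nm; potency is the fitted concentration of half-maximal effect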
In short: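 Secreted IL-1B from human THP-1 cells quantified by AlphaLISA 16 hr after compound addition (final up to 57.5 uM). A 1 hr compound pretreatment preceded inflammasome activation with 250 ng/mL LPS plus 1.25 mM ATP (final).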

[5] = qHTS for inhibitors of ER calcium dysfunction: SERCaMP assay screened against the NCATS CANVASS Library (AID 1347393); note: nearly all actives have a fitted effect of over 40% in size; note: potency is the fitted concentration of half-maximal effect
In short: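 Thapsigargin-induced ER calcium depletion drives GLuc-SERCaMP secretion from SH-SY5Y cells; compounds given 16 h beforehand were scored by lowered coelenterazine luminescence after 4 h challenge.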

[6] = HPAF-II Cancer Cell Toxicity qHTS against the NCATS CANVASS Library (AID 1347346); note: nearly all actives have a fitted effect of over 55% in size; note: potency is the fitted concentration of half-maximal effect
In short: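 First, HPAF-II cells are plated (1000 cells/well) and held 4 h at 37 degrees C. Next, compounds are pin-transferred as an 11-point series. After 72 h, CellTiter-Glo is added and luminescence measured.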

[7] = Panc-1005 Cancer Cell Toxicity qHTS against the NCATS CANVASS Library (AID 1347349); note: nearly all actives have a fitted effect of over 60% in size; note: potency is the fitted concentration of half-maximal effect
In short: as §1

[8] = COV-362 Cancer Cell Toxicity qHTS against the NCATS CANVASS Library (AID 1347352); note: potency is the fitted concentration of half-maximal effect
In short: (§2)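 First, 1000 cells go into each well and rest for 4 hours. Next, an 11-point dilution range is pinned in. Plates then incubate 72 hours before CellTiter-Glo addition and luminescence reading.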

[9] = HEK-293 Cancer Cell Toxicity qHTS against the NCATS CANVASS Library (AID 1347355); note: nearly all actives have a fitted effect of over 65% in size; note: potency is the fitted concentration of half-maximal effect; for outcome: series mostly up to about 46 µM
In short: as §2

[10] = Confirmatory screen NINDS Rhodamine qHTS for Zika virus inhibitors (AID 1347161); note: potency is the fitted concentration of half-maximal effect; nearly all actives have a fitted effect of over 60% in size
In short: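 In 10 mM Tris-HCl pH 8.0 containing 0.01% Tween 20, linked NS2B-NS3 protease (25 nM final) is exposed to test compounds for 15 min. Cleavage of 1.5 microM Rhodamine110 substrate is tracked by fluorescence over 15 min.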

CC1=C2CC[C@]3(C)[C@H](CC=C4[C@@H]5CC(C)(C)CC[C@@H]5C(=O)[C@H](O)[C@]43C)[C@@]2(C)C=C(O)C1=O
Potency [1]: inactive
Potency [2]: inactive
outcome [3]: inactive
Potency [4]: inactive
Potency [5]: 12.2 µM (active)

C=C[C@](Cl)(CBr)CCC=C(C)C
Potency [6]: inactive
Potency [1]: inactive
Potency [7]: inactive
Potency [8]: inactive
Potency [9]: inactive
outcome [3]: inactive

C/C1=C/[C@@H](C)[C@H](O)[C@@H](O)/C=C/CC/C=C/C(=O)O[C@@H]1[C@H](C)C(=O)/C=C/CC1CC(=O)NC(=O)C1
Potency [6]: inactive
Potency [2]: inactive
outcome [3]: inactive

CCC(=O)N[C@@H](C[C@H](C)C(Cl)(Cl)Cl)C(=O)N1C(=O)C=C(OC)[C@@H]1C[C@H](C)CCl
Potency [6]: 16.8 µM (active)
Potency [9]: inactive
Potency [2]: inactive

C=CC(C)(C)C(=O)[C@@H](C)[C@@H]1CC[C@@](C)(C=C)O1
Potency [6]: inactive
Potency [1]: inactive
Potency [7]: inactive
Potency [8]: inactive
Potency [9]: inactive
outcome [3]: inactive
Potency [4]: inactive
Potency [5]: inactive

O=C(OC[C@H]1O[C@@H](OC(=O)c2cc(O)c(O)c(O)c2)[C@H](OC(=O)c2cc(O)c(O)c(O)c2)[C@@H](OC(=O)c2cc(O)c(O)c(O)c2)[C@@H]1OC(=O)c1cc(O)c(O)c(O)c1)c1cc(O)c(O)c(O)c1
Potency [1]: 18.8 µM (active)
Potency [7]: 8.41 µM (active)
Potency [4]: inactive

CCCCc1nn2c(=O)cc(COC(=O)c3ccc(NC(=O)c4ccccc4Cl)cc3)nc2s1
Potency [10]: 44.7 µM (active)

Oc1ccc(C2Oc3cc(O)c4c(c3[C@@H]2c2cc(O)cc(O)c2)[C@H]2C(c3ccc(O)cc3)c3c(O)cc5c(c3[C@H]2C4c2ccc(O)cc2)[C@H](c2cc(O)cc(O)c2)C(c2ccc(O)cc2)O5)cc1 (stereo partly drawn)
Potency [6]: inactive
Potency [9]: inactive
Potency [2]: 13.2 µM (active)
outcome [3]: inactive
Potency [4]: inactive
Potency [5]: inactive

COc1cc([C@@H]2c3cc4c(cc3C[C@@]3(O[C@@H]5O[C@H](CO)[C@@H](O)[C@H](O)[C@H]5O)COC(=O)[C@H]23)OCO4)cc(OC)c1OC
Potency [6]: inactive
Potency [9]: 0.0469 µM (active)
Potency [2]: 0.0372 µM (active)
outcome [3]: inactive
Potency [4]: inactive
Potency [5]: inactive

C/C(=C\[C@H](C)C(=O)CCCC1CC(=O)NC(=O)C1)[C@@H]1OC(=O)/C=C/CC/C=C/[C@H](O)[C@@H](O)[C@@H]1C
Potency [6]: 1.33 µM (active)
Potency [1]: 1.18 µM (active)
Potency [7]: 0.668 µM (active)
outcome [3]: inactive
Potency [4]: 6.11 µM (active)
Potency [5]: inactive

C/C(=C\[C@H](C)C(=O)/C=C/CC1CC(=O)NC(=O)C1)[C@@H]1OC(=O)/C=C/CC/C=C/C[C@@H](O)[C@@H]1C
Potency [6]: 2.98 µM (active)
Potency [1]: 2.98 µM (active)
Potency [8]: 2.36 µM (active)
Potency [2]: 11.8 µM (active)
Potency [4]: 6.11 µM (active)
Potency [5]: inactive
